In the library only some 17% were active in any assay of this set; here they are far more common.
TDP1 cell CPT: qHTS for Inhibitors of human tyrosyl-DNA phosphodiesterase 1 (TDP1): qHTS in cells in presence of CPT. chicken DT40 Tdp1-/-;hTDP1 cells + 20 nM CPT, ATP luminescence, 48 h. Potency, µM (series often up to 46.2 µM), for inactives: at the highest dose activity change, negative = growth inhibition, actives largely listed as inhibitors. hit rate 12% among 420,000. AID 686979, 2013; note: % is set by controls: 0 for no effect and ±100 for the full control effect; nearly all actives have a fitted effect of over 55% in size
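Cell growth measured by CellTiter-Glo luminescence after a minimum 48 h, 37 C compound exposure with 20 nM CPT in Tdp1-knockout DT40 cells stably expressing hTDP1, seeded 400/well; qHTS titration format.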
TDP1 block: qHTS Assay for Inhibitors of Tyrosyl-DNA Phosphodiesterase (TDP1). Tyrosyl-DNA phosphodiesterase 1 (Homo sapiens), Q9NUW8. recombinant TDP1, AlphaScreen DNA substrate cleavage. Potency, µM (titrated, usually from 130 µM), inactives show top-dose activity change, negative = inhibition, most hits filed as inhibitors. hit rate 0.28% among 350,000. AID 485290, 2010; note: % is set by controls: 0 for no effect and ±100 for the full control effect; nearly all actives have a fitted effect of over 40% in size
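Recombinant human Tdp1 (E. coli-expressed, 1 nM final) preincubated with compounds 15 min at room temperature, then 5'-biotin/3'-phosphotyrosine-FITC DNA substrate (15 nM final) added for 5 min. AlphaScreen beads (10 ug/ml final) added 10 min; cleavage lowers signal.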
TDP1 cell noCPT: qHTS for Inhibitors of human tyrosyl-DNA phosphodiesterase 1 (TDP1): qHTS in cells in absence of CPT; hit rate 15% among 420,000; DT40 Tdp1-/- hTDP1 cells, no CPT, ATP luminescence, 48 h; Potency, µM (doses to about 46.2 µM), for inactives: top-dose activity change, negative = growth inhibition, usual class: inhibitors; note: % is set by controls: 0 for no effect and ±100 for the full control effect; nearly all actives have a fitted effect of over 55% in size
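Camptothecin absent (DMSO only). Human TDP1-complemented DT40 knockout cells, 400 cells/well, 37 °C for minimum 48 hr; ATP measured via CellTiter-Glo, 30 min dark incubation, luminescence.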
ClpP mod: qHTS Assay for Activators of ClpP | Potency, µM (top dose mostly 57.5 µM), for inactives: at the highest dose activity change, negative = active | ATP-dependent Clp protease proteolytic subunit (Bacillus subtilis (strain 168)), P80244 | purified B. subtilis ClpP, FRET peptide cleavage, 20 min | AID 651965, 2013 | hit rate 1.9% among 340,000; active = well fitted falling curve with a large enough effect; inconclusive = small, poorly fitted or top-dose-only effect; inactive = no such curve, though single readings can be large or run the other way; note: the source files actives as falling curves though it sought activators and does not explain the sign; nearly all actives have a fitted effect of over 65% in size
Target sequence (P80244 whole entry, looked up): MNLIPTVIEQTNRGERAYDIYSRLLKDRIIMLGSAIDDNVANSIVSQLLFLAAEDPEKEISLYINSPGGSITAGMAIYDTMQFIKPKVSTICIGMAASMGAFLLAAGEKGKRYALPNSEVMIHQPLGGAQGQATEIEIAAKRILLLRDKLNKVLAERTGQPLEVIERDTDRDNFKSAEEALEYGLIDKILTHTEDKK
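ClpP 10 microg/mL final, pH 8 Tris/KCl buffer with BSA, glycerol, Tween-20; compound pinned in; FRET-FV substrate; RT 20 min; Ex320/Em430; ΔFRET vs ADEP 5.8 microM, DMSO, no enzyme.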
Numbers without * were called inactive; ? = inconclusive; / = no result given; [ ] = dose if it differs, or a comment. Unless noted, calls come from the whole dose curve; as a rule, active = well fitted curve in the direction sought with a large enough effect; inconclusive = small, poorly fitted or top-dose-only effect, or another doubt; inactive = no such curve, though single readings can be large; an effect the other way counts as inactive or inconclusive. Potency is the fitted concentration of half-maximal effect.

SMILES	TDP1 cell CPT	TDP1 block	TDP1 cell noCPT	ClpP mod
CCCc1nc2ccc(C)cn2c1Cc1ccccc1	?	/	?	5%
CC(C)CO/N=C1/[C@H]2O[C@@H]2[C@@H](O)[C@H]2[C@H]1CCn1c(=O)n(C)c(=O)n12	/	2%[21 µM]	/	/
COc1ccc(S(=O)(=O)NCC(c2cccs2)S(=O)(=O)c2ccc(C)cc2)cc1F (stereo not drawn)	?	0%	16µM*	1%
COC(=O)c1ccc(-c2cccc3c2OC(CNC(=O)/C=C/c2ccc(OC)c(OC)c2)C3)nc1 (stereo not drawn)	?	/	-20%	/
CN1[C@@H](Cc2ccccc2)COc2cc(N3CCSCC3)ccc2S1(=O)=O	?	/	16µM*	?
COc1ccc(NC(=O)C2CCN(S(=O)(=O)c3ccc(OC)c(OC)c3)CC2)cc1	1%	5%	-18%	-2%
COC(=O)C(=O)C/C(=N/Nc1ncnc2ccccc12)c1ccc(Cl)cc1	?	14%	?	-2%
CCN(CC)C(=O)CC(c1ccccc1)c1ccco1 (stereo not drawn)	-30%	0%	-21%	0%
COc1ccc(OC)c(NS(=O)(=O)c2ccc3c(c2)CCCN3C(=O)C2CCC2)c1	23µM*	4%	?	-1%
COc1ccc2[nH]c(=O)c(CN(c3ccccc3OC)S(=O)(=O)c3ccccc3)cc2c1	16µM*	/	15µM*	4%
O=C(COC(=O)C12CC3CC(CC(O)(C3)C1)C2)Nc1ccc(Cl)c(S(=O)(=O)N2CCOCC2)c1	29µM*	2%	?	?
O=C(NCCN1CCOCC1)C1CCN(c2ncnc3c2sc2cccc(F)c23)CC1	12µM*	-3%	21µM*	-6%
Cc1ccc(S(=O)(=O)Nc2ccc(Br)cc2C(NCC(=O)O)c2ccccc2)cc1 (stereo not drawn)	-4%	1%	6%	-2%
FC(F)(F)c1cc(-c2ccc3c(c2)OCO3)nc(NCc2ccco2)n1	?	1%	?	25µM*
CCOC(=O)c1c(C)oc2ccc(NS(=O)(=O)c3ccc(C(=O)O)cc3)cc12	20%	-8%	-8%	/
Cc1ccccc1NC(=O)c1ccc2c(O)c(S(=O)(=O)c3ccccc3)c(=O)[nH]c2c1	-12%	3%	14%	-11%
CC(=O)OC1[C@H](Oc2c(O)c(C)c3c4c2[C@@H](C)CC[C@@H]4[C@@H](C)C[C@@H]3C=C(C)C)OC[C@@H](O)[C@@H]1O (stereo partly drawn)	5%	5%	-31%	-2%
O=S1(=O)CCC(NC(=S)SCCOc2ccccc2)C1 (stereo not drawn)	8.2µM*	-8%	10µM*	-1%
CN(C)c1ccc(C2C=Cc3ccccc32)c2ccccc12 (stereo not drawn)	-19%	/	?	1%
COCOCCn1cc(CN2CCS(=O)(=O)N(Cc3ccc(-c4ccc(OC)c(OC)c4)cc3)C(C)C2=O)nn1 (stereo not drawn)	16µM*	/	10µM*	-11%
CCOC(=O)c1c(-c2ccc(-c3ccccc3)cc2)csc1NC(=O)CNCCN(C)C	?	/	23µM*	/
O=C(c1ccc(NS(=O)(=O)c2cccc(F)c2)cc1)N1CCCCC1	?	4%	-6%	0%
Cc1ccc(NC(=S)N2CCCC(c3nc4ccc(C)cc4[nH]3)C2)c(C)c1 (stereo not drawn)	?	5%	?	0%
Cc1c(Cl)ccc2sc(N3CCN(C(=O)C4CC4)CC3)nc12	12µM*	-3%	5.8µM*	-3%
CC(C)(C)NC(=O)CCN(/N=C/c1ccccc1O)C1=NS(=O)(=O)c2ccccc21	21µM*	/	15µM*	-1%
SMILES	TDP1 cell CPT	TDP1 block	TDP1 cell noCPT	ClpP mod
COc1cccc(-c2nc(SCC(=O)NC3CCCC3)c(-c3ccc(F)cc3)[nH]2)c1	?	5%	21µM*	35µM*
O=c1[nH]c(CSc2nc3ccccc3[nH]2)nc2c1cnn2-c1ccccc1	26µM*	6%	21µM*	0%
O=C(CCl)Nc1c2c(nn1-c1ccccc1)CSC2	21µM*	1%	15µM*	/
O=C(O)c1ccc(N/N=C/c2ccc(-c3ccccc3Cl)o2)cc1	2%	1%	-7%	/
Cc1cccc(NC(=O)CSc2ccc(-c3ccccn3)nn2)c1C	-3%	2%	?	/
CC1CCC2=C1C[C@H](C(C)(C)O)CC[C@@H]2C (stereo partly drawn)	12%[9.04 µM]	9%	9%[9.04 µM]	/
Cc1c(C)n(C)c2ccc(C(=O)NCCCN3CCCC3)cc12	-13%	7%	-14%	-19%
COc1ccc(C)cc1NC(c1nnc(-c2ccccc2)o1)c1ccc(F)cc1Cl (stereo not drawn)	?	2%[12.3 µM]	?	-7%
Brc1ccc2c(c1)C(c1ccc(N3CCOCC3)cc1)=NNC(c1cccs1)=N2	?	5%	21µM*	2%
CN(C)C(=O)CCc1ccc2c3c([nH]c2c1)[C@]1(CCC2CCCC2)[C@@H](C(=O)N2CCOCC2)C[C@H](CC(=O)NCc2cccc(C(F)(F)F)c2)C(=O)N1CC3	21µM*	0%[56.1 µM]	15µM*	2%
Cn1nc(-c2ccc(OCC(=O)Nc3cccc(C(F)(F)F)c3)cc2)c2ccccc2c1=O	?	2%	?	5%
CN(C)c1ccc(CNS(=O)(=O)c2csc(C(N)=O)c2)cc1	23µM*	3%	7.3µM*	-1%
CC(C)(C)NC(=O)COC(=O)c1ccccc1Nc1ccc(SC(F)F)cc1	?	4%	16µM*	-26%
O=C(NC(=S)Nc1cccc(Cl)c1N1CCCCC1)c1ccc2c(c1)OCCO2	3.3µM*	0%	?	-2%
CC1=CC(=O)C(C(C)C)=C/C1=N/OS(=O)(=O)c1ccccc1	0.58µM*	/	0.58µM*	-1%
COCCC(=O)NC1CCCc2c1cnn2-c1cccc(C)c1C (stereo not drawn)	-19%	/	-22%	-1%
CCOc1ccc(C(=O)NC(=S)Nc2cccc(S(=O)(=O)NC3=NCCC3)c2)cc1	0.82µM*	7%	0.82µM*	/
CC(C)CC(COCc1cccc(C(F)(F)F)c1)N1CCN(C(=O)c2cccc(C(F)(F)F)c2)CCC1=O (stereo not drawn)	16µM*	-1%	23µM*	1%
Cc1ccc(S(=O)(=O)N2[C@@H](c3ccc(Cl)c(Cl)c3)C(C(=O)O)=C[C@H]2C(C)(C)C)cc1	?	1%	?	2%
c1ccc(CN(Cc2ccccc2)c2ncnc3c2nnn3Cc2ccccc2)cc1	2%	-4%	-19%	-4%
COc1ccc(Cn2c(C(=O)O)c(CNC3CCCC3)c3ccc(OC)cc32)cc1	?	0%	-29%	?
CCN1C[C@@H]2[C@@H]3C(=O)N(C)C(=O)[C@@H]3[C@](CC)(C1=O)N2C(=O)c1ccc(C)cc1	2%	/	-21%	-1%
Cc1nnc(NCC=Cc2ccccc2)s1	0%	/	-5%	-2%
COc1ccccc1NC(=O)CSc1nnc(-c2nonc2NC(C)=O)n1-c1ccccc1	?	-1%	23µM*	2%
CC(=O)Nc1ccc(OC(=O)N2CCCC2)cc1	11%	/	2%	1%
